# Screening results as filed in PubChem.
# TCR act – Activators of T cell receptors: qHTS campaign; primary human leukocytes, anti-CD3, IL-2 HTRF, 48 h; Potency, µM (doses to about 9.22 µM), most hits filed as activators; 330,000 tested, under 10 active; AID 504894, 2011
#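 IL-2 produced over 48 hr by a-CD3 bead-stimulated primary human leukocytes exposed to compounds was detected with a homogeneous time-resolved FRET immunoassay, 665nm acceptor signal after 320nm excitation.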
# miR-21 act – qHTS Assay for Modulators of miRNAs and/orActivators of miR-21. HeLa miR-21 FLuc reporter, luciferase, 48 h. AID 2288, 2010. 340,000 tested, under 10 active. Potency, µM (highest dose often 38.3 µM), actives largely listed as activators;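 note: miR-21 action dims this reporter so a rising signal means less miR-21 action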
#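 HeLa miR-21-FLuc reporter line, endogenous miR-21; 2000 cells/well in DMEM/10% FBS; compound titration up to ~40uM final, 48 h, 37 degree Celsius; luciferase detection reagent, 15 min lysis, CCD luminescence.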
# A549 viability – Nrf2 qHTS screen for inhibitors: counterscreen for cytotoxicity; A549 ARE-Fluc cells, CellTiter-Fluor viability, 18-24 h; Potency, µM (top dose mostly 46 µM), most hits filed as inhibitors; 0.16% of 390,000 active
#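 A549 ARE_Fluc cells in 5% FBS OPTI-MEM were exposed to compounds in concentration-response for 18-24 h at 37 deg C. Viability was read by CellTiter-Fluor fluorescence (Ex 405/Em 525) after 30 min, before the luciferase read.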
# Nrf2 ARE act – qHTS of Nrf2 Activators; Potency, µM (series often up to 46.1 µM), actives largely listed as activators; AREc32 ARE-luciferase reporter (MCF7-derived line), luminescence, 24 h; 0.31% of 410,000 active; AID 624171, 2012; note: nearly all actives have a fitted effect of over 65% in size
#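 ARE activation measured as luciferase luminescence (Steady-Glo, 30 min RT) in AREc32_Fluc cells after 24 hr compound exposure at 37 deg C, 5% CO2; cells seeded overnight at 1000/well in OPTI-MEM, 5% FBS.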
# ClpP mod – qHTS Assay for Activators of ClpP | AID 651965, 2013 | Potency, µM (doses to about 57.5 µM) | 1.9% of 340,000 active | ATP-dependent Clp protease proteolytic subunit (Bacillus subtilis (strain 168)), P80244 | purified B. subtilis ClpP, FRET peptide cleavage, 20 min; active = well fitted falling curve with a large enough effect; inconclusive = small, poorly fitted or top-dose-only effect; inactive = no such curve, though single readings can be large or run the other way; note: the source files actives as falling curves though it sought activators and does not explain the sign; nearly all actives have a fitted effect of over 65% in size
# Target sequence (P80244 whole entry, looked up): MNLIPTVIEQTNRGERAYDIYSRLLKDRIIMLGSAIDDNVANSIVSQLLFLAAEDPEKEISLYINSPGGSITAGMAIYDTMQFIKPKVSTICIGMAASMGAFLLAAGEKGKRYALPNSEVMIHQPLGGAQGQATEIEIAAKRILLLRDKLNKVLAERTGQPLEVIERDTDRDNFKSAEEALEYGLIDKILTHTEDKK
#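 ClpP 10 microg/mL final, pH 8 Tris/KCl buffer with BSA, glycerol, Tween-20; compound pinned in; FRET-FV substrate; RT 20 min; Ex320/Em430; ΔFRET vs ADEP 5.8 microM, DMSO, no enzyme.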
# Nrf2 inh – Nrf2 qHTS screen for inhibitors | A549 ARE-Fluc reporter, luciferase luminescence, 18-24 h | Potency, µM (doses to about 46 µM), usual class: inhibitors | 2.1% of 360,000 active | AID 504444, 2011; note: nearly all actives have a fitted effect of over 60% in size
#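 Cells were seeded and rested 2 h, then exposed to compounds for 18-24 h. CellTiter-Fluor was read first as a viability measure. BugLite was added 15 min before the final luminescent read of ARE-luciferase activity in A549 cells.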
# A number is an active result; - = inactive; ? = inconclusive; . = no result shown; [ ] = remark or other dose. Compounds with a hit are over-represented: about 3.7% of the library has one in this group of screens. Unless noted, calls come from the whole dose curve; as a rule, active = well fitted curve in the direction sought with a large enough effect; inconclusive = small, poorly fitted or top-dose-only effect, or another doubt; inactive = no such curve, though single readings can be large; an effect the other way counts as inactive or inconclusive.
SMILES,TCR act,miR-21 act,A549 viability,Nrf2 ARE act,ClpP mod,Nrf2 inh
CC1Cc2ccccc2N1C(=O)c1ccc(N2CCCC2)c([N+](=O)[O-])c1 (stereo unspecified),-,-,?,-,.,18.4µM
Cc1cc(C)cc(NC(=O)CSCc2cc(=O)c3ccc(C)c(C)c3[nH]2)c1,.,-,-,-,-,.
O=C(Nc1ccc(F)cc1)N1CCC(c2nc3c(nnn3Cc3cccc(Cl)c3)c(=O)[nH]2)CC1,-,-,?,-,-,21µM
O=C1CCCN1CCCNc1nc2c(S(=O)(=O)c3ccccc3)nnn2c2ccc(Cl)cc12,-,-,-,-,-,?
CCc1ccc(-n2nc(C)c3c(C(=O)Nc4ccc(Cl)cc4)cc(C)nc32)cc1,.,-,-,-,-,?
CC1CCCC(NC(=O)CCNS(=O)(=O)c2ccc(Br)cc2)C1C (stereo unspecified),-,-,?,-,-,15µM
Clc1ccc(N2CCN(/N=C/c3cccnc3)CC2)cc1,-,-,-,-,-,8.2µM
Nc1ccc2nc(-c3ccc(N)c(Cl)c3)[nH]c2c1,-,-,-,-,3.5µM,?
Cc1sc(NC(=S)NC(=O)CCc2ccccc2)c(C(N)=O)c1C,-,-,-,-,28.2µM,?
CCc1[nH]c(=O)c(C#N)c2c1CSC(C)(C)C2,-,-,-,-,?,-
COc1cc2c(cc1OC)C1O[C@](CCCCN3C(=O)c4ccccc4C3=O)(C2)OC2=C1C(=O)CCC2,.,-[7.66 µM],.,.,.,.
CCCSc1nnc2[nH]c(=O)cc(C)n12,.,-,-,-,-,.
CCN(CC)Cc1c(O)ccc2c(=O)c(Oc3ccccc3OC)coc12,-,-,-,-,18µM,-
N#Cc1nc(-c2ccc(OCc3ccccc3)cc2)oc1NCc1ccco1,-,-,-,-,10µM,-
Cc1cc(=O)oc2cc(OCC3CC(c4ccccc4)=NO3)ccc12 (stereo unspecified),-,-,-,-,28.2µM,-
O=C(Nc1cccc(-c2cn3cccnc3n2)c1)c1ccco1,-,-,-,-,-,-
CCCCNC(=O)C(c1ccc(OCC(=O)OC)c(C(=O)OC)c1)N(CCOC)C(=O)CCCCCN1C(=O)NC(c2ccc(-c3ccccc3)cc2)C(C(=O)OCc2ccccc2)=C1C (stereo unspecified),.,-,.,.,.,.
COc1ccc(/C=C/C(=O)NCc2cccnc2)cc1,-,-,-,-,-,-
CCCCn1c(=O)nc2n(-c3ccccc3C)c3ccccc3cc-2c1=O,-,-,-,-,17.8µM,-
Cc1ccc(S(=O)(=O)N2[C@@H](c3ccc(C(C)(C)C)cc3)C(C(=O)O)=CC[C@H]2c2ccc3c(c2)OCO3)cc1,-,.,-,-,-,23µM
COc1ccc(-c2cnc(C)o2)cc1S(=O)(=O)Nc1cccc(C(F)(F)F)c1,.,-,-,-,-,.
CCOc1ccccc1C(=O)Nc1c(C(=O)Nc2ccc(F)cc2)oc2ccccc12,.,-,-,-,31.6µM,-
CC(C)(C)NC(=O)CSc1nc2ccc(NC(=O)CSc3nnc(N)s3)cc2s1,-,-,-,-,-,21µM
CCOCCc1nn2c(=O)cc(COC(=O)c3ccccc3NC(=O)c3ccc(C)cc3)nc2s1,.,-,-,-,-,.
c1ccc(-c2nnc(-c3ccco3)o2)cc1,-,-,-,?,14µM,?
SMILES,TCR act,miR-21 act,A549 viability,Nrf2 ARE act,ClpP mod,Nrf2 inh
C[N+]1(CC(=O)c2ccc(Br)cc2)CCOCC1,.,.,.,.,-,.
O=C(Cn1c(-c2cccs2)cc2ccccc21)NCCCN1CCN(c2cccc(Cl)c2)CC1,.,-,?,-,25µM,-
CCC(C)NC(=O)c1ccc(-n2c(-c3ccccc3)cc3c2CCCC3)cc1 (stereo unspecified),.,-,-,?,-,18µM
COc1ccc(-c2cc(C)no2)cc1S(=O)(=O)Nc1cccc(C(F)(F)F)c1,.,-,-,-,-,18µM
COc1cc(OC)c(OC)cc1/C=C/C(=O)OCC(=O)Nc1c(C)n(C)n(-c2ccccc2)c1=O,-,.,-,-,-,-
CCOC(=O)c1c(-c2ccc(C)cc2)cn2ccccc12,-,-,-,-,13µM,.
CC(=O)Nc1ccc2nc(-c3cccs3)[nH]c2c1,-,-,-,-,-,?
O=C(CNC(=O)c1ccccc1)OC(C(=O)Nc1ccc2c(c1)OCO2)c1ccccc1 (stereo unspecified),.,.,-,.,.,-
CCC(=O)Nc1cccc(-c2nnc(-c3cccc(NC(=O)CC)c3)o2)c1,-,-,-,-,-,?
COc1ccccc1-c1coc2c(CN(C)C)c(O)ccc2c1=O,-,-,-,-,-,-
O=C(NCc1ccc(Cl)cc1)N1CCN(Cc2ccccc2)CC1,.,-,-,-,-,23.1µM
COc1ccc(CCNc2oc(-c3ccc(OC)c(OC)c3)nc2C#N)cc1,-,-,-,-,-,23.1µM
O=C(O)c1ccc(CNc2ccccc2C(=O)O)cc1,-,-,-,-,31.6µM,-
CC(C)CC(NC(=O)CCC(=O)OCC(=O)[C@@]1(O)CCC2[C@@H]3CCC4=CC(=O)C=C[C@]4(C)C3[C@@H](O)C[C@@]21C)C(=O)O (stereo partly specified),-,-,-,-,-,?
Cc1ccc(-c2nc(CSCC(=O)N3CCOCC3)c(C)o2)cc1,-,-,.,-,-,?
COc1ccc(CNC(=O)CCc2c(C)c3cc4c(C)coc4cc3oc2=O)cc1,.,-,-,-,-,-
CSC1=NC(NCCCO)c2c(sc3c2CC(C)(C)OC3)N1 (stereo unspecified),.,-,-,-,11µM,-
CCN(Cc1ccccc1)S(=O)(=O)c1ccc(C(=O)Nc2nnc(C3CC3)o2)cc1,-,-,-,-,-,8.2µM
Cc1sc2c3ccsc3ccc2[n+]1C,-,-,-,-,.,-
CCOc1cc(C(=O)NCc2nc(-c3cccc(C)c3)no2)cc(OCC)c1OCC,.,-,-,-,-,-
COc1ccc(NC(=O)c2ccc(COc3ccccc3Br)o2)cc1OC,-,-,-,-,-,23.1µM
Clc1ccc2[nH]c(-c3ccccc3)cc2c1,-,-,-,-,28.2µM,.
COC(CNC(=O)CN1CCN(Cc2ccc(F)cc2Cl)C1=O)OC,-,-,-,-,.,-
C=CCn1c(C)cc(C(=O)COc2ccc(N(C)S(=O)(=O)c3ccc(NC(C)=O)cc3)cc2)c1C,-,.,-,-,-,16µM
CC1CC(C)CN(C(=O)COC(=O)c2cc3ccccc3oc2=O)C1 (stereo unspecified),-,.,-,-,35µM,-
Cc1cc(C)cc(CC(=O)N2CCC2(C)C(=O)NS(=O)(=O)Cc2ccccc2)c1 (stereo unspecified),.,.,.,-,-,.
COc1ccc(-c2nc(CSCC(=O)NCc3ccccc3Cl)c(C)o2)cc1OC,.,-,-,-,20µM,?
